Drawing on ChEMBL document CHEMBL3988442, “University of Dundee, Small-Polar-MMV Screening Library” (2021), this text covers Percent Effect for 21 molecules.

The target of the assay is Chromo domain-containing protein 1 (Saccharomyces cerevisiae (strain ATCC 204508 / S288c) (Baker's yeast)) (UniProt P32657). Briefly: ScCHD-1 Enzyme Inhibition Assay. It is filed as functional. Further details: scale not given: in the data most compounds retested in dose-response had high values. The following applies: 30 µM.
Chain of Chromo domain-containing protein 1 (Saccharomyces cerevisiae (strain ATCC 204508 / S288c) (Baker's yeast)) (P32657 whole entry, the tested form may be a part): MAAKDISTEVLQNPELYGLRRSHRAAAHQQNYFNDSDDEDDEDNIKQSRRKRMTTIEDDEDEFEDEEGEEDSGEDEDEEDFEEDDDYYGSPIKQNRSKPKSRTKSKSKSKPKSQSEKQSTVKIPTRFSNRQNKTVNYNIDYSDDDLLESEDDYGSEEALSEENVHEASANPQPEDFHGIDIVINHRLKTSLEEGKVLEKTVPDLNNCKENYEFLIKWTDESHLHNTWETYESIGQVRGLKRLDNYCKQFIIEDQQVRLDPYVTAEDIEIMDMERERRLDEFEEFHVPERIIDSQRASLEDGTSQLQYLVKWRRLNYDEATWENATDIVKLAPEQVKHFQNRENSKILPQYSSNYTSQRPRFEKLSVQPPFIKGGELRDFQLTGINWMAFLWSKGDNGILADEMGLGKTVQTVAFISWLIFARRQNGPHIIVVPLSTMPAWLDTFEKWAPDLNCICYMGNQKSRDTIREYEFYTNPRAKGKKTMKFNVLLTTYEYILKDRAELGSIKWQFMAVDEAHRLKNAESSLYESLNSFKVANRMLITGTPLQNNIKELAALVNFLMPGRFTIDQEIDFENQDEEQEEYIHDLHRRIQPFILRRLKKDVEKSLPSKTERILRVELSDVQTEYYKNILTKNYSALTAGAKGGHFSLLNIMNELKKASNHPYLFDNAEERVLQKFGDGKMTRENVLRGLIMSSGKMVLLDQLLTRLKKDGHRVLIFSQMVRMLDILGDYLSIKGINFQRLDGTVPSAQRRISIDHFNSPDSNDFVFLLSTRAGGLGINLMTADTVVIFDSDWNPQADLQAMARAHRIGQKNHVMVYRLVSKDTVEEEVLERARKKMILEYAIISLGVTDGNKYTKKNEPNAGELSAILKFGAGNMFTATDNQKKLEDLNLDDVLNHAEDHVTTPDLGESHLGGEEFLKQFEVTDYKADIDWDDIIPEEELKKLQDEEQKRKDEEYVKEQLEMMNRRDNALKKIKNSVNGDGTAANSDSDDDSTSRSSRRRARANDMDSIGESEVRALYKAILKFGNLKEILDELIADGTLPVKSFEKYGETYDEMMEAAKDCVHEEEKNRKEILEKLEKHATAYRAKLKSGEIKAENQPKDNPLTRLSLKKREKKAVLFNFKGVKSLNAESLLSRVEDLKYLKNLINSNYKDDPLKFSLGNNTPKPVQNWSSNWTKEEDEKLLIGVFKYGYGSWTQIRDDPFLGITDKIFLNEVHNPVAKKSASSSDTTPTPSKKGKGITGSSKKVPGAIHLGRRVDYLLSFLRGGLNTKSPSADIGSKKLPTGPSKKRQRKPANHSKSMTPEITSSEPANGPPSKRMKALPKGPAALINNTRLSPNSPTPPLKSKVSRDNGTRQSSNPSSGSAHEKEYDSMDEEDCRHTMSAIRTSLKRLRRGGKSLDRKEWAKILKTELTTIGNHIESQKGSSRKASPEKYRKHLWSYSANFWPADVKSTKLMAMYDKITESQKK
As for `CN(C)C(=O)N1CCOCC2(CCN(c3ccccn3)C2)C1` (stereo unspecified), the Percent Effect is -3.16%.

On to `CCN(CC)Cc1ccc(C(=O)N2CCCCC2Cn2cccn2)o1` (stereo unspecified), for which the Percent Effect is 0.882%.

With `O=C(c1ccc(F)c(F)c1)N1CCCSCC1CN1CCCC1` (stereo unspecified), the Percent Effect is -8.34%.

As to `Cn1cc(N2CC3(CCN(CC4CCOCC4)CC3)OCC2=O)cn1`, the Percent Effect was -4.82%.

As to `Cc1cn2nc(N3CCCC3CC(C)(C)C)sc2n1` (stereo unspecified), the Percent Effect was -4.52%.

For `CCSc1cc(C(=O)NCCC(=O)Nc2ccccn2)ccn1`, the Percent Effect is -3.9%.

On to `CC(C)Cc1noc(CN2CCN(CCO)CC2)n1`, for which the Percent Effect was -8.48%.

On to `CCOc1cc(F)ccc1NS(=O)(=O)c1cc(C)c(C(=O)O)s1`, for which the Percent Effect was -11.4%.

In the case of `O=C(CC1CC1)NCc1cn2c(n1)CN(CC1CC1)CC2`, the Percent Effect was -5.22%.

As to `COc1cccc2c1OCC(NC(=O)NCc1cccs1)C2` (stereo unspecified), the Percent Effect is -6.35%.

With `Cc1nc(-c2ccsc2)ccc1C(=O)NCCC(=O)N1CCCC1`, the Percent Effect was -11.3%.

As to `COc1ccc(-c2nc(CN3CC(n4cc(C)cn4)C3)no2)cc1`, the Percent Effect was -9.02%.

On to `Cn1nc(CNC(=O)C2CC2)cc1C1CC1`, for which the Percent Effect was -7.39%.

Consider `CCCc1n[nH]c(C2CN(Cc3nnc(C4CC4)o3)CCO2)n1` (stereo unspecified), for which the Percent Effect is -0.679%.

For the molecule `CC(=O)N1CCCN(C(=O)c2cnc3n[nH]c(C)c3c2)CC1`, the Percent Effect was -9.47%.

For `COc1ccc(C2(CNC(C)c3nnc(C)o3)CCCCC2)cc1` (stereo unspecified), the Percent Effect was found to be 0.233%.

For `CCN(CC)Cc1cn2c(n1)CN(C(=O)c1cnccn1)CC2`, the Percent Effect stood at 0.514%.

Take `OCCOc1nc(-c2ccccc2Cl)no1`: the Percent Effect was -5.57%.

On to `CCN(C)c1ncnc2c1CCN(C(=O)N1CCCC1)CC2`, for which the Percent Effect was -5.04%.

For the molecule `NCC1CN(c2nc(-c3ccccc3)nc3c2CCNCC3)CCO1` (stereo unspecified), the Percent Effect is 0.577%.

Turning to `Cc1cnc(N2CCn3cc(CNC(=O)CC4CC4)nc3C2)nc1`, the Percent Effect was -5.33%.
